# Measured values: PubChem BioAssay AID504710 (Sanford-Burnham Center for Chemical Genomics, 2011)
# Unmarked numbers belong to inactive results. Calls of active or inactive are those of the source.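 Rule for the calls: active = inhibition reaching about 16% in any single replicate (limit read from the data); inactive = the rest.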
# Molecular target: Hexokinase HKDC1 (Homo sapiens) (UniProt Q2TB90)
# Assay: HKDC1 hexokinase inhibitors, confirmation, biochemical, single concentration (AID 504710)
# Conditions: recombinant HKDC1, G6PDH/diaphorase/resazurin fluorescence; at 20 µM; hits give high values
# Sequence of Hexokinase HKDC1 (Homo sapiens) (Q2TB90 whole entry, looked up): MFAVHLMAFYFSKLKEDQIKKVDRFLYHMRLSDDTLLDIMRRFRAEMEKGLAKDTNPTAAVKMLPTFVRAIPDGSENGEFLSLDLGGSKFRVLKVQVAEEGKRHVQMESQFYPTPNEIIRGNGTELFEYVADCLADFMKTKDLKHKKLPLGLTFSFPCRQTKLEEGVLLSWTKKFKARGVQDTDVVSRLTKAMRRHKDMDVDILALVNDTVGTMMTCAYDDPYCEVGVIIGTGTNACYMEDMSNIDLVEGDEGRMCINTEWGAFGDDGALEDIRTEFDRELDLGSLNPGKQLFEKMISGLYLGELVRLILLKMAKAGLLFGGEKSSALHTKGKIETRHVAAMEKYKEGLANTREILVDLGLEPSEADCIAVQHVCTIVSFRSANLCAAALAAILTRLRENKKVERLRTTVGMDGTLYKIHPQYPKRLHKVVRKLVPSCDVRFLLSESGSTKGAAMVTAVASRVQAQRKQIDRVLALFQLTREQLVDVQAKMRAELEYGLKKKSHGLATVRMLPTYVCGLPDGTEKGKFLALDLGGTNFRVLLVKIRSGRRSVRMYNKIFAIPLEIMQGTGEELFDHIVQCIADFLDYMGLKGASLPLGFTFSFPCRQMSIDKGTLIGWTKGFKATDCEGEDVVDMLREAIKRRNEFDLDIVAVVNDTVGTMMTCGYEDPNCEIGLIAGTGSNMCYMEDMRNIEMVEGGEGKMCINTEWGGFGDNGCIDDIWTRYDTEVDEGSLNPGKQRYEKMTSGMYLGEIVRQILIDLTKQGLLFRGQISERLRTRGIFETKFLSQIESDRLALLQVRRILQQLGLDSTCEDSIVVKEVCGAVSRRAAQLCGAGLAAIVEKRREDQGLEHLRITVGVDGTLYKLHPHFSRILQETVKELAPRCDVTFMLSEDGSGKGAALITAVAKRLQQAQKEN
row,SMILES,inhibition
1,Cc1cccc(N2C(=O)NC(=O)/C(=C\c3cc(C)n(-c4sc5c(c4C#N)CCCC5)c3C)C2=O)c1C,54.9% (active)
2,O=c1c2ccccc2[se]n1-c1ccccc1,5.01% (active)
3,O=C1NC(=S)N(c2ccc(F)cc2)C(=O)/C1=C\c1ccoc1,55.2% (active)
4,Cc1ccc(N2C(=O)NC(=O)/C(=C\c3cc(C)n(-c4sc5c(c4C#N)CCCC5)c3C)C2=O)cc1,77.3% (active)
5,Cn1c(=O)c2c(nc(N/N=C/c3c(O)n(C4CCCCC4)c(=S)[nH]c3=O)n2C)n(C)c1=O,-49.5%
6,CC(=O)OC1C2(CC3N4C(=O)C5(CO)SSC4(CC31O)C(=O)N5C)OC(C)C(C)(C)C2=O (stereo not given),-77%
7,CCOC(=O)c1c(-n2c(C)cc(C=C3C(=O)NC(=S)NC3=O)c2C)sc2c1CCCC2,61% (active)
8,COC(=O)C1CN(C#N)N(c2ccc(Cl)cc2)C12c1ccccc1-c1ccccc12 (stereo not given),73.6% (active)
9,CCN(CC)CCCNC(=O)c1c(O)c2ccccc2n(Cc2ccccc2)c1=O,-37.1%
10,Cc1cccc(N2C(=O)NC(=O)/C(=C\c3ccc4c(c3)CCCN4Cc3ccccc3)C2=O)c1,45.2% (active)
11,COC(=O)C1=C(C(=O)OC)SC2(S1)C(C(=O)OC)=C(C(=O)OC)Sc1c2ssc1=O,-88.9%
12,Nc1c(Br)cc2c3c(cccc13)-c1ccccc1-2,51.2% (active)
13,COc1ccc(OC)c(N2C(=O)/C(=C/c3ccco3)C(=O)NC2=S)c1,77.4% (active)
14,COC(=O)C[C@]1(C(=O)OC)CN(C#N)N(c2ccc(Cl)cc2)C12c1ccccc1-c1ccccc12,62.4% (active)
15,Cc1cc(/C=C2\C(=O)NC(=O)N(c3ccc(Cl)cc3)C2=O)c(C)n1-c1sc2c(c1C#N)CCCC2,56.4% (active)
16,CC(=NNC(=S)N1CC2CCC(CC2)C1)c1nccs1,-42.1%
17,COc1cc2c(cc1OC)-c1c(OC)c(OC)c(OC)c3ccnc(c13)C2=O,57.5% (active)
18,CC[C@H](C)/C=C(C)/C=C/C1=CC2=C(Cl)C(=O)[C@@](C)(OC(C)=O)C(=O)C2=CO1,45.8% (active)
19,COC(=O)[C@@H]1[C@@H](C(=O)OC)C2(c3ccccc3-c3ccccc32)N(c2ccc(Cl)cc2)N1C#N,43.1% (active)
20,Cc1ccc2c(C)c3ccc4ccccc4c3c[n+]2c1,-65.5%
